# Data as given in PubChem BioAssay (Tox21).
# Results filed as inconclusive are left out. Activity calls are given as the source filed them. The call rests on the fitted dose curve; in most records, active means well fitted curve in the direction sought with a large enough effect in the repeat runs; inconclusive means weak or mixed curves; inactive means no such curve, though single readings can be large; an effect the other way counts as inactive or inconclusive.
# Assay: qHTS RealTime-Glo MT Cell Viability Assay in HepG2 cells - 16 hour (AID 1224885)
# Details: RealTime-Glo luminescence; series mostly up to 76.8 µM; activity change, negative = cytotoxic: at the top concentration
# Outline: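 Luminescence read-out: viable HepG2 cells reduce a prosubstrate to a NanoLuc substrate, giving a signal proportional to live cell number. Reads taken at 0, 8, 16, 24, 32 and 40 h of compound exposure at 37 C.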
# Further: nearly all actives have a fitted effect of over 50% in size.
# On the % scale 0 is the no-effect control and ±100 the full control effect.
row,Compound,"activity change, negative = cytotoxic"
1,CC(=O)NC(=O)c1ccccc1O,3.05% [at 35.3 µM] (inactive)
2,O=C1NC(=O)C2CC=CCC12 (centres undefined),2.33% (inactive)
3,CC1=NN(c2cccc(S(=O)(=O)O)c2)C(=O)C1,0.413% (inactive)
4,CCCc1nn(C)c2c(=O)[nH]c(-c3cc(S(=O)(=O)N4CCN(C)CC4)ccc3OCC)nc12,-4.77% [at 35.3 µM] (inactive)
5,CN(C)C(=O)Oc1ccc[n+](C)c1,7.21% [at 35.3 µM] (inactive)
6,C=CC(C)(CCC=C(C)C)OC(=O)CC (centres undefined),0.668% (inactive)
7,C[N+]12CCC(CC1)C(OC(=O)C(O)(c1ccccc1)c1ccccc1)C2 (centres undefined),0.389% [at 35.3 µM] (inactive)
8,CC1=CCC(O)(C(C)C)CC1 (centres undefined),1.08% (inactive)
9,c1coc(CNc2ncnc3nc[nH]c23)c1,-0.611% (inactive)
10,Cc1onc(-c2c(Cl)cccc2Cl)c1C(=O)Cl,5.12% [at 35.3 µM] (inactive)
11,CCCC(=O)O[C@]1(C(=O)CC)CC[C@H]2[C@@H]3CCC4=CC(=O)CC[C@]4(C)[C@H]3[C@@H](O)C[C@@]21C,-18% [at 35.3 µM] (inactive)
12,NCCCC[C@H](N[C@@H](CCc1ccccc1)C(=O)O)C(=O)N1CCC[C@H]1C(=O)O,2.2% [at 35.3 µM] (inactive)
13,CC(=O)O[C@@]12CO[C@@H]1C[C@H](O)[C@@]1(C)C(=O)[C@H](O)C3=C(C)[C@@H](OC(=O)[C@H](O)[C@@H](NC(=O)OC(C)(C)C)c4ccccc4)C[C@@](O)([C@@H](OC(=O)c4ccccc4)[C@H]21)C3(C)C,-15.3% [at 35.3 µM] (inactive)
14,CC(C)CC(C)(N)C#N (centres undefined),4.48% (inactive)
15,CCCCCCCCN1CCCC1=O,3% (inactive)
16,Nc1ccn([C@@H]2O[C@H](CO)[C@@H](O)C2(F)F)c(=O)n1,0.786% [at 35.3 µM] (inactive)
17,NC(=O)N1c2ccccc2CC(=O)c2ccccc21,1.18% [at 35.3 µM] (inactive)
18,CCCCOCCOC(=O)COc1cc(Cl)c(Cl)cc1Cl,4.86% (inactive)

row,Compound,"activity change, negative = cytotoxic"
1,COc1cc2c(cc1OC)-c1cc3ccc(OC)c(OC)c3c[n+]1CC2,-10.8% (inactive)
2,CCOCC(C)O (centres undefined),0.655% (inactive)
3,CC(C)COC(=O)c1ccc(N)cc1,-0.378% [at 35.3 µM] (inactive)
4,CC(COc1ccccc1)NN (centres undefined),0.518% [at 35.3 µM] (inactive)
5,CCCCCCCCCCOc1cc2c(=O)c(C(=O)OCC)c[nH]c2cc1OCC,4.28% [at 6.97 µM] (inactive)
6,COC(=O)Nc1ccc(Cl)c(Cl)c1,0% (inactive)
7,CC(C)c1ccc2ncccc2c1,1.91% (inactive)
8,CC(=O)Nc1ccc(OCC(O)CNC(C)C)cc1 (centres undefined),2.7% [at 35.3 µM] (inactive)
9,CCCCCC(=O)OCCc1ccccc1,0.0662% (inactive)
10,C=CCCCCCCCCC(=O)OCC,-0.158% (inactive)
11,CN1CC(=O)N/C1=N/C(=O)Nc1cccc(Cl)c1,0.448% [at 35.3 µM] (inactive)
12,Cc1nc2ccc(CN(C)c3ccc(C(=O)N[C@@H](CCC(=O)O)C(=O)O)s3)cc2c(=O)[nH]1,0.355% [at 35.3 µM] (inactive)
13,O=S(=O)(O)c1cc(O)c(O)c(S(=O)(=O)O)c1,0.718% (inactive)
14,CCCCc1nc(Cl)c(CO)n1Cc1ccc(-c2ccccc2-c2nn[nH]n2)cc1,-0.564% [at 35.3 µM] (inactive)
15,CCOC(=O)CCC(=O)OCC,1.6% (inactive)
16,CC(C)(C#N)Nc1nc(Cl)nc(NC2CC2)n1,-5.73% (inactive)
17,O=[N+]([O-])c1ccc(/C=N\O)o1,2.66% [at 35.3 µM] (inactive)
18,CCCOC(=O)CC,3.41% (inactive)

# Assay: qHTS RealTime-Glo MT Cell Viability Assay in HEK293 cells - 24 hour (AID 1224886); further: top concentration of the series differs between compounds
# Details: RealTime-Glo luminescence; series mostly up to 76.8 µM; activity change, negative = cytotoxicity: at the top concentration
# Outline: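 Nonlytic real-time viability readout: viable cells convert prosubstrate to NanoLuc substrate, giving luminescence proportional to live cell number. HEK293, 600 cells/well, compound added after 5 h, continuous culture at 37 C.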
row,Compound,"activity change, negative = cytotoxicity"
1,CC1=CCC(O)(C(C)C)CC1 (centres undefined),1.8% (inactive)
2,CC(COc1ccccc1)NN (centres undefined),3.93% [at 35.3 µM] (inactive)
3,C=CCCCCCCCCC(=O)OCC,11.8% (inactive)
4,CN1CC(=O)N/C1=N/C(=O)Nc1cccc(Cl)c1,-12.1% [at 35.3 µM] (inactive)
5,O=S(=O)(O)c1cc(O)c(O)c(S(=O)(=O)O)c1,0.106% (inactive)
6,CC(C)(C#N)Nc1nc(Cl)nc(NC2CC2)n1,-2.96% (inactive)
7,O=[N+]([O-])c1ccc(/C=N\O)o1,2.83% [at 35.3 µM] (inactive)
8,CCCOC(=O)CC,8.75% (inactive)

# Assay: qHTS RealTime-Glo MT Cell Viability Assay in HEK293 cells - 8 hour (AID 1224887); further: top concentration of the series differs between compounds
# Details: RealTime-Glo luminescence; series mostly up to 76.8 µM; activity change, negative = cytotoxicity: at the top concentration
# Outline: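 Kinetic, non-lysing viability readout. Seed HEK293 (600/well) with reagent, incubate 5 h at 37 C/5% CO2, pin 23 nL compound in DMSO, incubate at 37 C, read luminescence at 0, 8, 16, 24, 32, 40 h.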
row,Compound,"activity change, negative = cytotoxicity"
1,O=C1NC(=O)C2CC=CCC12 (centres undefined),18.3% (inactive)
2,CC1=NN(c2cccc(S(=O)(=O)O)c2)C(=O)C1,1.59% (inactive)
3,CN(C)C(=O)Oc1ccc[n+](C)c1,2% [at 35.3 µM] (inactive)
4,C=CC(C)(CCC=C(C)C)OC(=O)CC (centres undefined),2.54% (inactive)
5,C[N+]12CCC(CC1)C(OC(=O)C(O)(c1ccccc1)c1ccccc1)C2 (centres undefined),6.35% [at 35.3 µM] (inactive)
6,Cc1onc(-c2c(Cl)cccc2Cl)c1C(=O)Cl,13.8% [at 35.3 µM] (inactive)
7,CCCC(=O)O[C@]1(C(=O)CC)CC[C@H]2[C@@H]3CCC4=CC(=O)CC[C@]4(C)[C@H]3[C@@H](O)C[C@@]21C,-6.45% [at 35.3 µM] (inactive)
8,NCCCC[C@H](N[C@@H](CCc1ccccc1)C(=O)O)C(=O)N1CCC[C@H]1C(=O)O,6.72% [at 35.3 µM] (inactive)
9,CC(=O)O[C@@]12CO[C@@H]1C[C@H](O)[C@@]1(C)C(=O)[C@H](O)C3=C(C)[C@@H](OC(=O)[C@H](O)[C@@H](NC(=O)OC(C)(C)C)c4ccccc4)C[C@@](O)([C@@H](OC(=O)c4ccccc4)[C@H]21)C3(C)C,-23.7% [at 35.3 µM] (inactive)
10,CC(C)CC(C)(N)C#N (centres undefined),6.85% (inactive)
11,CCCCCCCCN1CCCC1=O,-3.05% (inactive)
12,NC(=O)N1c2ccccc2CC(=O)c2ccccc21,1.48% [at 35.3 µM] (inactive)
13,CCCCOCCOC(=O)COc1cc(Cl)c(Cl)cc1Cl,19.7% (inactive)
14,COc1cc2c(cc1OC)-c1cc3ccc(OC)c(OC)c3c[n+]1CC2,-23.2% (inactive)
15,CCOCC(C)O (centres undefined),2.12% (inactive)
16,CC(C)COC(=O)c1ccc(N)cc1,-0.136% [at 35.3 µM] (inactive)
17,CCCCCCCCCCOc1cc2c(=O)c(C(=O)OCC)c[nH]c2cc1OCC,3.87% [at 6.97 µM] (inactive)
18,CC(C)c1ccc2ncccc2c1,3.15% (inactive)
19,CCCCCC(=O)OCCc1ccccc1,0.164% (inactive)
20,C=CCCCCCCCCC(=O)OCC,0.41% (inactive)
21,O=S(=O)(O)c1cc(O)c(O)c(S(=O)(=O)O)c1,0.327% (inactive)
22,CCCCc1nc(Cl)c(CO)n1Cc1ccc(-c2ccccc2-c2nn[nH]n2)cc1,-15.1% [at 35.3 µM] (inactive)
23,CCOC(=O)CCC(=O)OCC,6.07% (inactive)
24,CC(C)(C#N)Nc1nc(Cl)nc(NC2CC2)n1,-19.8% (inactive)
25,CCCOC(=O)CC,8.5% (inactive)
